The values that follow come from PubChem BioAssay.

For assay [1], the target named is Regulator of G-protein signaling 16 (Homo sapiens) (UniProt O15492). As to the kind of experiment: modulators of RGS–Galpha-o binding, primary screen, biochemical, multiplexed beads, flow cytometry, RGS4/7/8/16/19 (AID 1504).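 Note: fluorescently labeled Galpha-o bound to GDP with aluminium fluoride binding biotinylated RGS beads.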 The note with it: multiplexed bead flow cytometry, measured here: RGS16 interaction, at 10 µM. (A flow cytometer gives signals particle by particle.)

The target in assay [2] is Regulator of G-protein signaling 19 (Homo sapiens) (UniProt P49795). The assay is described as above. The note with it: multiplexed bead flow cytometry, measured here: RGS19 interaction, at 10 µM.
Assay [3] concerns the target Regulator of G-protein signaling 7 (Homo sapiens) (UniProt P49802). The assay is described as above. The note with it: multiplexed bead flow cytometry, measured here: RGS7 interaction, at 10 µM.
Assay [4] has as its target Regulator of G-protein signaling 8 (Homo sapiens) (UniProt P57771). Described as above. The conditions noted are these: multiplexed bead flow cytometry, measured here: RGS8 interaction, at 10 µM.
Assay [5] in a line: disruption of biotin probe capture by avidin, counter-screen for RGS protein interaction modulators, biochemical, flow cytometry, bead-based (AID 1783;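 active = inhibition above 50%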;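 note: median green fluorescence of gated singlet beads compared with DMSO control wells; 0% = DMSO wells and 100% = complete loss of bead fluorescence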). The note with it: streptavidin beads, fluorescein-biotin binding; at 10 µM, stronger effect = higher value. Background: The purpose of a counterscreen is to sort out artefacts and off-target activity.
Assay [6] deals with Guanine nucleotide-binding protein G(o) subunit alpha (Homo sapiens) (UniProt P09471). As to the kind of experiment: RGS8-Galphao binding modulators, confirmation, biochemical, multiplexed bead flow cytometry, single concentration (AID 1836).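 Note: Galphao activated as GDP AlF4 complex before binding bead RGS8.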 The note with it: bead-based flow cytometry RGS8-Galphao binding, fluorescence; at 10 µM; actives lie on both sides.
Guanine nucleotide-binding protein G(o) subunit alpha (Homo sapiens), sequence (P09471 whole entry, looked up): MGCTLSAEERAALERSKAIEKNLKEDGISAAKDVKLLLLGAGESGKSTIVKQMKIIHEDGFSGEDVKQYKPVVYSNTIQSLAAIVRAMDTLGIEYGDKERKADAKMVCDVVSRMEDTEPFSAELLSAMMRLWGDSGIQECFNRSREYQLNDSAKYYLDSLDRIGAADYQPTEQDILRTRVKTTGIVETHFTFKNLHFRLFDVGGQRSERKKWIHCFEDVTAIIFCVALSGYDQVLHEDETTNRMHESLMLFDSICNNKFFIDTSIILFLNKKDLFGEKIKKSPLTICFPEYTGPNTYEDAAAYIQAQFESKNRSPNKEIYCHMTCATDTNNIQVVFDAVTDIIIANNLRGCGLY
For assay [7] the target is unchanged. Description: RGS7-Galphao binding modulators, confirmation, biochemical, multiplexed bead flow cytometry, single concentration (AID 1837; in the data active = response below about 75% or above about 130%; inactive = in between;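 note: fluorescent Galphao activated with GDP and aluminum fluoride binding bead-coupled RGS7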). The conditions noted are these: bead-based flow cytometry RGS7-Galphao binding; at 10 µM; actives lie on both sides.
Assay [8] deals with Regulator of G-protein signaling 16 (Homo sapiens) + Guanine nucleotide-binding protein G(o) subunit alpha (Homo sapiens) (UniProt O15492+P09471). Description: modulators of RGS16-Galphao protein binding, confirmation, biochemical, single concentration, multiplexed bead flow cytometry (AID 1838; in the data active = response below about 74% or above about 130%; inactive = in between;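 note: Galphao activated as the GDP aluminium fluoride complex binding bead-coupled RGS16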). The note with it: bead-based flow cytometry, at 10 µM, actives lie on both sides.
Regulator of G-protein signaling 16 (Homo sapiens) + Guanine nucleotide-binding protein G(o) subunit alpha (Homo sapiens), sequence (O15492 whole entry, looked up): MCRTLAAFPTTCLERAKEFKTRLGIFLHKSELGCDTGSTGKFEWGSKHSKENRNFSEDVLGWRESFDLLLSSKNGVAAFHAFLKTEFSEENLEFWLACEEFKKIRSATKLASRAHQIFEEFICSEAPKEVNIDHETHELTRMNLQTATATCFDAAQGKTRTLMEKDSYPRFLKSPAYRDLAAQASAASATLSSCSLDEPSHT
Regulator of G-protein signaling 16 (Homo sapiens) + Guanine nucleotide-binding protein G(o) subunit alpha (Homo sapiens), sequence (P09471 whole entry, looked up): as the sequence (P09471 whole entry, looked up) above
The target of assay [9] is Guanine nucleotide-binding protein G(o) subunit alpha (Homo sapiens) (UniProt P09471). Description: modulators of RGS4-Galphao protein binding, confirmation, biochemical, single concentration, multiplexed bead flow cytometry (AID 1840; in the data active = binding response below about 74% or above about 130%; inactive = in between). The note with it: at 10 µM, actives lie on both sides.
For assay [10], the target named is Guanine nucleotide-binding protein G(o) subunit alpha (Homo sapiens) + Regulator of G-protein signaling 19 (Homo sapiens) (UniProt P09471+P49795). As to the kind of experiment: regulators of RGS19-Galphao binding, confirmation, biochemical, single point, multiplexed bead flow cytometry (AID 1841; in the data active = response below about 50% or above about 160%; inactive = in between;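 note: 100% = no compound control and 0% = blank background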). The conditions noted are these: bead-based flow cytometry RGS19-Galphao binding; at 10 µM; actives lie on both sides.
Guanine nucleotide-binding protein G(o) subunit alpha (Homo sapiens) + Regulator of G-protein signaling 19 (Homo sapiens), sequence (P09471 whole entry, looked up): as above
Guanine nucleotide-binding protein G(o) subunit alpha (Homo sapiens) + Regulator of G-protein signaling 19 (Homo sapiens), sequence (P49795 whole entry, looked up): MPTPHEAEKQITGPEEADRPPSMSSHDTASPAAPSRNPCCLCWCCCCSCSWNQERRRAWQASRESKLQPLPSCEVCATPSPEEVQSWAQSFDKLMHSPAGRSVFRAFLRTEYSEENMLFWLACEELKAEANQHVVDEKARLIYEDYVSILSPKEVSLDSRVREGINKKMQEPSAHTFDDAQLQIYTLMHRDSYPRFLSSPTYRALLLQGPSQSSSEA

The nature of assay [11]: yeast TOR pathway RPL19A-GFP modulators, primary screen, cell-based, S. cerevisiae, multiplex flow cytometry (AID 1862; in the data active = percent of DMSO control GFP below about 86%;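 note: lower values mimic rapamycin by blocking the RPL19A rise seen in DMSO cells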). The conditions noted are these: S. cerevisiae RPL19A-GFP strain, flow cytometry fluorescence, 3 h; at 10 µM; stronger effect = lower value.
Assay [12] is described as follows: modulators of MEP2-GFP levels in yeast, primary screen, S. cerevisiae, multiplex flow cytometry (AID 1867;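 active = GFP response, as percent of the DMSO control, above the screen-wide mean plus 3 SD, about 139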;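 note: median GFP channel fluorescence of barcode-gated MEP2-GFP cells measured by flow cytometry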). The note with it: S. cerevisiae MEP2-GFP strain, 3 h, at 10 µM, stronger effect = higher value, 100% means same as DMSO wells.
Assay [13] can be described thus: modulators of CIT2-GFP expression in yeast, primary screen, S. cerevisiae, GFP fusion, multiplex flow cytometry (AID 1870;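 active = percent response above a set limit, the screen-wide mean plus 3 SD, cut at about 130% in these data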;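 note: barcoded CIT2-GFP strain pooled with four other GFP strains with rapamycin as positive control; median GFP fluorescence per well over plate mean of DMSO wells so 100% = DMSO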). The conditions noted are these: 3 h, at 10 µM, stronger effect = higher value.
The nature of assay [14]: modulators of LAP4-GFP expression in yeast, primary screen, S. cerevisiae, multiplex flow cytometry (AID 1873;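 active = GFP signal, as percent of the solvent control, above the screen mean plus 3 SD, about 149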). The note with it: 3 h, at 10 µM, stronger effect = higher value.
Assay [15] in a line: modulators of AGP1-GFP expression in yeast TOR pathway, primary screen, cell-based, multiplex flow cytometry, S. cerevisiae (AID 1887;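 active = GFP signal above the screen-wide mean plus 3 SD, that is over about 124.5% of the solvent control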;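 note: AGP1-GFP fusion strain of S. cerevisiae within a five-strain barcoded multiplex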). The note with it: 3 h, at 10 µM, stronger effect = higher value.
A short description of assay [16]: RPL19A-GFP modulators, yeast TOR pathway, confirmation, cell-based, S. cerevisiae, flow cytometry, cherry picks, mother/daughter gates (AID 2270;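 active = GFP response below 50% of the DMSO control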). The note with it: S. cerevisiae RPL19A-GFP strain, 3 h, at 10 µM, stronger effect = lower value, 100 = same GFP as DMSO wells.
The nature of assay [17]: LAP4-GFP expression modulators in yeast, confirmation, cell-based, cherry picks, flow cytometry, mother/daughter gates (AID 2271;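 active = GFP response above 150% of the DMSO control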;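 note: ratio of sample to DMSO plate mean so 100% equals DMSO level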). The conditions noted are these: S. cerevisiae LAP4-GFP strain, 3 h, at 10 µM, stronger effect = higher value, 100 means same as DMSO control.
Assay [18] can be described thus: modulators of MEP2-GFP levels in yeast, confirmation, S. cerevisiae, flow cytometry GFP, cherry picks (AID 2272;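 active = GFP response above 150% of the DMSO control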;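 note: ratio of well signal to plate DMSO mean so 100% equals DMSO level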). The note with it: S. cerevisiae MEP2-GFP strain, 3 h, at 10 µM, stronger effect = higher value.
The nature of assay [19]: modulators of CIT2-GFP expression in yeast, confirmation, S. cerevisiae, GFP fusion, cherry picks, mother/daughter gates (AID 2274;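 active = GFP response above 150% of the DMSO level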). The note with it: S. cerevisiae CIT2-GFP strain, flow cytometry, 3 h, at 10 µM, stronger effect = higher value.
Assay [20] is described as follows: inhibitors of CD8+ T cell-vesicle binding, pilot screen, LFA-1/ICAM-1 modulator project, MLPCN validation set, flow cytometry (AID 2523;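 active = response below a set limit, under 55% cells CD8-positive and vesicle-bound, and CD8 cells' 90th-percentile brightness under 279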;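 for vesicle binding response: mean PE anti-B7-1 fluorescence of CD8+ cells relative to row control; 100% = QL9-loaded vesicles with DMSO vehicle in the same plate row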). The note with it: 2C mouse CD8+ T cells, at 7 µM, stronger effect = lower value; double positive events: measured here: CD8+/vesicle+ event percentage.
Where [21] appears, read: measured here: daughter cell gate.
Where [22] appears, read: measured here: mother cell gate.
The mark [23] stands for this setting: measured here: daughter cell gate response.
[24] abbreviates: measured here: mother cell gate response.

The structures appear in SMILES notation. Records with an inconclusive call do not appear. The list shows a part of the results. Activity calls are given as the source filed them. Cut-off read from the data, not from the text of the source, unless noted: active = binding response below about 72% or above about 130%; inactive = in between.

On to `N#Cc1nc(COc2ccc(-c3ccccc3)cc2)oc1NCc1cccnc1`, for which the RGS16–Galpha-o binding response in assay [1] is 0%. Besides, the RGS19–Galpha-o binding response in assay [2] stood at 78.7%. In [3], this molecule displayed an RGS7–Galpha-o binding response of 202%. In addition, the RGS8–Galpha-o binding response in assay [4] is 167%. The inhibition in assay [5] was 6.8% (inactive). In addition, the binding response (% of control) is 156% [activator] (active) in [6] and 376% [activator] (active) in assay [9]. Further, the values for the response (percent of control binding) in assay [7] and in assay [10] were 517% [activator] (active) and 565% (active), respectively. In addition, the response (% of control binding) in assay [8] is 364% [activator] (active).

With `Oc1ccc(N=Nc2nccs2)c(O)c1`, in [1], the RGS16–Galpha-o binding response is -16.2%. Besides, the RGS19–Galpha-o binding response in assay [2] turned out to be 158%. The RGS7–Galpha-o binding response in assay [3] came to 270%. This molecule also yielded an RGS8–Galpha-o binding response in assay [4] of 6.26%. In addition, in assay [5], the inhibition was -1.7% (inactive). Moreover, the binding response (% of control) in [6] is 99% (inactive); in assay [9], 98.7% (inactive). The response (percent of control binding) in [7] is 96.5% (inactive); in assay [10], 99.6% (inactive). The response (% of control binding) in assay [8] is 97.6% (inactive).

Consider `CC1(C)C=C2[C@H]3CC[C@@H]4[C@@]5(C)CCC(=O)C(C)(C)[C@@H]5CC[C@@]4(C)[C@]3(C)CC[C@@]2(C(=O)O)CC1`, for which the RGS16–Galpha-o binding response in [1] was 267%. The RGS19–Galpha-o binding response in [2] was -110%. For the same molecule, the RGS7–Galpha-o binding response in [3] turned out to be 114%. In [4], this molecule yielded an RGS8–Galpha-o binding response of 134%. For the same molecule, the inhibition in [5] was 0.1% (inactive). Besides, the binding response (% of control) in assay [6] is 107% (inactive); in [9], 94.2% (inactive). In addition, the response (percent of control binding) is 81.6% (inactive) in [7] and 68.7% (inactive) in assay [10]. Moreover, in [8], the response (% of control binding) was 107% (inactive).

Regarding `COc1cccc(/C=C/C(=O)c2c(O)cc(C)oc2=O)c1O`, the percent of DMSO control GFP in assay [11] is 104% (inactive). In addition, the GFP response vs DMSO in assay [12] is 108% (inactive); in assay [14], 184% (active); in [16], 101% (inactive); in assay [16] (setting [21]), 104%; in [16] (setting [22]) it was 99.7%; in assay [18], 107% (inactive). For the same molecule, in assay [13], the percent response of DMSO control is 82.5% (inactive). In addition, the GFP response, % of DMSO in assay [15] was 91.1% (inactive); in assay [19], 91.2% (inactive); in assay [19] (setting [21]) it was 99.1%; in assay [19] (setting [22]), 90.2%. The GFP response relative to DMSO in assay [17] is 165% (active); in assay [17] (setting [23]), 155%; in assay [17] (setting [24]) it was 175%. The molecule also came in with a double positive events in [20] of 62.2%. Also, the vesicle binding response in assay [20] was 259% (inactive).

`COc1ccc(C(=O)NCC2OCCc3ccccc32)cc1` (stereo unspecified): in assay [11], the percent of DMSO control GFP is 90% (inactive). In addition, the GFP response vs DMSO in assay [12] was 150% (active); in assay [14] it was 107% (inactive); in [16], 96.4% (inactive); in [16] (setting [21]), 97.1%; in assay [16] (setting [22]) it was 97.2%; in [18] it was 102% (inactive). Further, in assay [13], the percent response of DMSO control is 120% (inactive). Further, the GFP response, % of DMSO in [15] is 107% (inactive); in [19] it was 98.3% (inactive); in [19] (setting [21]), 99.1%; in assay [19] (setting [22]), 97.3%. In addition, the GFP response relative to DMSO in [17] was 103% (inactive); in assay [17] (setting [23]), 102%; in [17] (setting [24]) it was 104%. This molecule also gave a double positive events in assay [20] of 64.3%. The vesicle binding response in assay [20] is 122% (inactive).

In the case of `COc1ccc(-c2noc(-c3ccccc3-c3ccccc3)n2)cc1`, in assay [11], the percent of DMSO control GFP was 91.1% (inactive). For the same molecule, the GFP response vs DMSO in assay [12] is 142% (active); in [14], 81.4% (inactive); in assay [16] it was 95.6% (inactive); in assay [16] (setting [21]) it was 92.9%; in assay [16] (setting [22]) it was 96.8%; in assay [18] it was 107% (inactive). Moreover, the percent response of DMSO control in assay [13] is 114% (inactive). For the same molecule, the GFP response, % of DMSO in assay [15] is 86.3% (inactive); in [19], 97.3% (inactive); in assay [19] (setting [21]), 97.4%; in assay [19] (setting [22]), 96.8%. The values for the GFP response relative to DMSO in assay [17], in [17] (setting [23]) and in [17] (setting [24]) were 95.7% (inactive), 95.9% and 97.3%, respectively. The double positive events in assay [20] was found to be 56.5%. Further, the vesicle binding response in assay [20] is 138% (inactive).

Broadly, the inhibition is the relative decrease from the control value, in per cent.
